Data published in ChEMBL document CHEMBL3988442, “University of Dundee, Small-Polar-MMV Screening Library” (2021).

molecular target: AMP-activated protein kinase, AMPK (Homo sapiens) (UniProt P54646+O43741+P54619+Q9UGJ0+Q9Y478+Q13131+Q9UGI9); assay: AMP-dependent Kinase enzyme assay. An in vitro enzyme assay that detects ADP turnover that is directly proportional to AMPK activity. This uses naive AMPK that is activated during the assay with MK-8722; type: functional; design: scale not given: direction of the effect not stated beside the values; conditions: 30 µM

SMILES | Percent Effect
Cc1ccc(F)c(C(=O)Nc2c(C(N)=O)n[nH]c2C)c1 | 9.84%
CSCC(C)(O)CNS(=O)(=O)c1cccc(C)c1 (stereo not given) | -0.713%
COc1ccc(Cl)cc1CN(CC(N)=O)C(C)C | -4.14%
O=S(=O)(NCCCn1cccn1)c1ccc2c(c1)CCC2 | 12.2%
Cc1c(C(=O)NCCCS(C)(=O)=O)cccc1-c1ccccn1 | 10.6%
COc1ccc(C)cc1CN(C)CC(N)=O | -2.2%
COc1cc(C)c(S(=O)(=O)CC(=O)N(C)C2CC2)cc1OC | 2.73%
CCCc1ccc(CN2CCC3(CCC(=O)N(C(C)C(=O)O)C3)CC2)o1 (stereo not given) | 31.1%
CC(=O)N1CCC(C(=O)N2CCC2c2nc(-c3ccc(C)s3)no2)CC1 (stereo not given) | 7.15%
COC(=O)c1ccc(CN(C(C)C)C(C)C)o1 | 3.89%
O=C(Cc1c[nH]c(=O)[nH]c1=O)N1CCCCC1CCc1ccccc1 (stereo not given) | -1.5%
CN1CCOC(CNCC(=O)NCCc2ccc(F)cc2)C1 (stereo not given) | 4.27%
CC(=O)NCC(=O)Nc1cc(C)n(-c2ccc(Cl)cc2Cl)n1 | 3.23%
CNC(=O)C1CCCN(C(=O)c2cncs2)C1 (stereo not given) | 4.55%
COc1cc(NC2CCCN(c3ncccc3C#N)C2)cc(OC)c1 (stereo not given) | -37.2%
O=C(c1nc(N2CCCC2)ncc1Cl)N1CCN(Cc2ccsc2)CC1 | 7.12%
CC(C)[C@@H]1CN(Cc2cnc3c(S(C)(=O)=O)cnn3c2)C[C@H]1N(C)C | -8.81%
COc1ccc(NC(=O)c2cnc(C3CCN(C(C)=O)C3)nc2C)cc1 (stereo not given) | -1.66%
CCOCCC(=O)N1CCCC(c2cc(C(F)(F)F)[nH]n2)C1 (stereo not given) | 0.822%
Cc1cc(C)n(CCCN(C)c2cc(C3CC3)ncn2)n1 | 6.65%

SMILES | Percent Effect
Cc1cc(CC(=O)NC2CCCN(c3ccccc3F)C2=O)n[nH]1 (stereo not given) | 10.6%
COc1ccc(C(=O)N2C[C@@H](O)[C@H](NCCc3ncccc3C)C2)cc1 | -1.16%
N#CC1(NC(=O)c2ccc(F)cc2OC(F)F)CCOCC1 | 1.96%
COc1ccc(Oc2cc(CN)ccn2)cc1 | -36.1%
CC(C)[C@H]1CN(Cc2nccn2C)C[C@@H]1NC(=O)COCC(N)=O | 9.37%
Cc1ncsc1C(=O)NCCCN1CCCCCC1=O | -10%
COCCN(C)C(=O)NCCc1coc(-c2ccc(C)cc2)n1 | -3.83%
O=C(CCCN1CCCCC1)N[C@H](C(=O)O)c1cccc(F)c1F | 6.38%
CCc1nc(CN(C)C(=O)CSC)no1 | 1.82%
O=C(Nc1ccccc1C(=O)NCCN1CCOCC1)c1ccco1 | -3.24%
CC1(C)CN(Cc2ccncc2)CCS1(=O)=O | -9.12%
CC(NCc1nnc2n1CCCC2)c1nc(Cc2ccccc2)no1 (stereo not given) | -1.56%
O=C(Nc1ccc2c(c1)C(=O)NC2=O)c1ccc(Cl)s1 | -3.34%
COc1cccc(-c2n[nH]cc2-c2nc(CC3CCN(C)CC3)no2)c1 | -6.69%
CCc1nnc(CN2CC(n3cccn3)C2)o1 | -3.56%
Cc1noc(CCCc2nc(C3CCOC3)no2)n1 (stereo not given) | 10.8%
Cc1cccc(N2CCN(C(=O)CNCCn3cc(C)cn3)CC2)c1 | -4.92%
COc1ncnc(N)c1CNCCc1ccc(-n2cccn2)cc1 | 6.72%
CS(=O)(=O)c1ccc(-c2cc(C3CC3)c(C#N)c(N)n2)cc1 | 12.5%
Cc1oc(-c2ccco2)nc1CN1CCc2cncnc2C1 | -10.6%
